Experimental data as given in PubChem BioAssay AID999 (SRMLSC, 2007).
Unmarked numbers belong to inactive results. Activity calls are given as the source filed them.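 Rule for the calls: active = viability at or below 21.59%, 3 SD under the median of tested compounds; inactive = the rest.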

experiment: viability loss in PTEN-deleted cells – cell-based, validation, diverse DP compound set (AID 999); conditions: HCT116 PTEN-null viability, CellTiter-Glo, 60 h; at 10 µM; stronger effect = lower value;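 note: 100% = median luminescence of untreated cell control wells and 0% = no signal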

Going from `[O][C@H]1[C@@H](O)[C@@H](CO)O[C@@H](O[C@@H]2[C@@H]3OC[C@H]2O[C@H](O[C@@H]2[C@@H](O)[C@H](C[C@@H]4[C@@H]5OC[C@H]4O[CH][C@@H]5O)O[C@H](CO)[C@@H]2OS(=O)(=O)O)[C@@H]3OS(=O)(=O)O)[C@@H]1O` to `CO[C@@H]1[C@@H](OC(N)=O)[C@@H](O)[C@H](Oc2ccc3c(O)c(NC(=O)c4ccc(O)c(CC=C(C)C)c4)c(=O)oc3c2C)OC1(C)C`, the viability falls from 100% to 88%.

Going from `O=c1c(-c2ccc(O)cc2)coc2cc(O)ccc12` to `O=C(c1ccc(OCCN2CCCCC2)cc1)c1c(-c2ccc(O)cc2)sc2cc(O)ccc12`, the viability falls from 89.7% to 61.1%.

Going from `O=c1[nH]cc(F)c(=O)[nH]1` to `O=C1CCC(N2C(=O)c3ccccc3C2=O)C(=O)N1` (stereo not given), the viability rises from 58.9% to 96.8%.

Compared with `C=CC1(C)CC(=O)C2(O)C(C)(O1)C(OC(C)=O)C(O)C1C(C)(C)CCC(O)C12C` (stereo not given), `CO/N=C(\C(=O)N[C@@H]1C(=O)N2C(C(=O)O)=C(COC(C)=O)CS[C@H]12)c1csc(N)n1` is higher in viability: 85.5% for the first, 89.4% for the second.

Compared with `COc1ccc2cc1Oc1ccc(cc1)C[C@H]1c3c(cc4c(c3Oc3cc5c(cc3OC)CCN(C)[C@@H]5C2)OCO4)CCN1C`, `COc1ccc(CCN(C)CCCC(C#N)(c2ccc(OC)c(OC)c2)C(C)C)cc1OC` (stereo not given) is higher in viability: 37.8% for the first, 85.1% for the second.

Compared with `C[C@H]1c2cccc(O)c2C(O)=C2C(=O)[C@]3(O)C(O)=C(C(N)=O)C(=O)[C@@H](N(C)C)[C@@H]3[C@@H](O)[C@@H]21`, `COC(=O)C1=C(C)NC(C)=C(C(=O)OCCNCc2ccccc2)C1c1cccc([N+](=O)[O-])c1` (stereo not given) is lower in viability: 90.5% for the first, 65.3% for the second.

Compared with `CC[N+](CC)(CC)CC(=O)Nc1c(C)cccc1C`, `COC(=O)CCc1c(C)[nH]c(C(=O)OCc2ccccc2)c1C` is lower in viability: 105% for the first, 97.7% for the second.

Compared with `COc1ccc(C2CNC(=O)C2)cc1OC1CCCC1` (stereo not given), `C[C@]12CC[C@@H]3c4ccc(O)cc4CC[C@H]3[C@@H]1CC[C@H]2O` is lower in viability: 96.5% for the first, 93.3% for the second.

Going from `COc1cc(CNC(=O)CCCC/C=C/C(C)C)ccc1O` to `COc1ccc2c(c1)c(CC(=O)O)c(C)n2C(=O)c1ccc(Cl)cc1`, the viability rises from 99.3% to 105%.

Going from `CC(=O)N1CCN(c2ccc(OC[C@H]3CO[C@](Cn4ccnc4)(c4ccc(Cl)cc4Cl)O3)cc2)CC1` to `Clc1ccc2ncnc(NCc3ccc4c(c3)OCO4)c2c1`, the viability rises from 70.7% to 83.1%.

Going from `COC(=O)c1cc2c(s1)-c1ccccc1OC2` to `COC(=O)Nc1nc2ccc(C(=O)c3cccs3)cc2[nH]1`, the viability falls from 97.4% to 50.2%.

Going from `CN(C)c1ccc(/C=C2\C(=O)Nc3ccccc32)cc1` to `O=C1OC(c2cc(I)c(O)c(I)c2)(c2cc(I)c(O)c(I)c2)c2ccccc21`, the viability rises from 86.2% to 93.5%.

First: CN1C2CCC1CC(OC(=O)C(CO)c1ccccc1)C2 (stereo not given)
Second: CNCCC(Oc1ccc(C(F)(F)F)cc1)c1ccccc1 (stereo not given)
The viability of the first is higher: 94.2% for the first, 85.8% for the second.

First: CC(C)CC(=O)N[C@H](C(=O)N[C@H](C(=O)N[C@@H](CC(C)C)[C@@H](O)CC(=O)N[C@@H](C)C(=O)N[C@@H](CC(C)C)[C@@H](O)CC(=O)O)C(C)C)C(C)C
Second: CCCCCCCCCCCCCCCC(=O)OCC(O)C1OC(=O)C(O)=C1O (stereo not given)
The viability of the first is lower: 98.2% for the first, 101% for the second.

In the case of `CC1COC2=C1C(=O)C(=O)c1c2ccc2c1CCCC2(C)C` (stereo not given), the viability is reported as 17.8% (active).
For `COc1ccc(CC(N)C(=O)N[C@H]2[C@@H](O)[C@H](n3cnc4c(N(C)C)ncnc43)O[C@@H]2CO)cc1` (stereo not given in full), the viability was 5.97% (active).
